These results are taken from PubChem BioAssay AID1016 (Sanford-Burnham Center for Chemical Genomics, 2008).

The whole screen tested about 200,000 compounds, of which about 330 (0.17%) were called active.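 How the source made its calls: active means activation factor of 2 or more at 20 µM, a signal rise over negative controls twice the positive control's; inactive means the rest.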 Many of the other results were omitted from the sample, so actives are more common in it than they were.

The test system of this assay is alkaline phosphatase, intestinal [Bos taurus]. The assay is described as follows: IAP enzyme activity enhancers – biochemical, bovine IAP, CDP-star luminescence, primary screen (AID 1016). Particulars: purified bovine IAP, 30 min, at 20 µM, active compounds read high, fold of DMSO-control signal, blank-subtracted.
With `COc1ccc(/C=C/C(=O)NC(=S)NN2CCCCC2c2cccnc2)cc1` (configuration not stated), the activation factor is 0.7 (inactive).
With `Cc1ccc(C(=O)NC(=S)NCc2cccnc2)cc1`, the activation factor is 1 (inactive).
`CC(=O)c1sc(N/N=C/c2ccc(C(C)C)cc2)nc1C`: the activation factor was 0.9 (inactive).
For `Cc1ccccc1CCN(CC(=O)NC1CCCCC1)C(=O)c1csnn1`, the activation factor is 1 (inactive).
For the compound `CCCCC(CC)CNC(=O)C(=O)C1C(=O)Nc2ccccc21` (configuration not stated), the activation factor was 0.9 (inactive).
On to `COc1cc(OC)c(-n2cc(-c3ccc(Cl)cc3)[nH]c2=O)cc1Cl`, for which the activation factor was 1 (inactive).
The value for `CC1=CC=CC2=N/C(=N\S(=O)(=O)c3ccc(F)cc3F)c3ccccc3CN12` was 0.9 (inactive); that for `COc1ccc(CC(=O)Nc2ccc3c(c2)CCC3)cc1S(=O)(=O)N1CCOCC1` was 1 (inactive).
Consider `O=C1Nc2ccc([N+](=O)[O-])cc2C1=Nc1cccc(CO)c1`, for which the activation factor was 0.9 (inactive).
`CC(=O)c1cccc(NC(=O)[C@@H](NC(N)=O)C(C)C)c1`: the activation factor was 0.9 (inactive).
Turning to `O=C(N/N=C/c1cccc([N+](=O)[O-])c1)C1CC(=O)N(c2ccc(Br)cc2)C1` (configuration not stated), the activation factor is 0.7 (inactive).
For the compound `CC(=O)Nc1ccccc1OC(=O)N1CCOCC1`, the activation factor is 0.9 (inactive).
For `CCOC(=O)Cn1c(-c2cccnc2Cl)nc2ccccc21` the value was 1 (inactive).
For `Cc1ccc(N=C2NC(=O)c3cccc([N+](=O)[O-])c32)cc1` the value was 1 (inactive).
In the case of `COc1ccc(-c2nc3cnccn3c2NC(C)(C)CC(C)(C)C)cc1O`, the activation factor was 1.2 (inactive).
For the compound `O=C(OCC(=O)c1c[nH]c2ccccc12)c1cccc(O)c1`, the activation factor is 1.2 (inactive).
For `CC(C)CC(CO)N1CCN(C(=O)c2ccc(Cl)cc2Cl)CCC1=O` (configuration not stated) the value was 1.2 (inactive); for `O=C(COc1ccc(-c2ccccc2)cc1)NN=C1CCCC1`, 1 (inactive).
For the compound `CC1CCC(C(C)C)C(=O)/C1=C\c1ccc(NC(=O)CCC(=O)O)cc1` (configuration not stated), the activation factor was 0.9 (inactive).
For `O=C1C2C3C=CC(C3)C2C(=O)N1c1ccc(-c2nc3ccccc3c(=O)o2)cc1` (configuration not stated), the activation factor is 1.1 (inactive).
With `O=C(C(=O)N1CCc2ccccc2C1)c1c[nH]c2ccccc12`, the activation factor was 0.9 (inactive).
For `N=c1c2c(-c3ccccc3)c(-c3ccccc3)n(Cc3ccccc3)c2ncn1CCCO`, the activation factor is 1.4 (inactive).
The value for `Cc1ccc(Cl)c(NC(=O)CN(C)CC(=O)Nc2ccc(F)c(F)c2F)c1Cl` was 1.3 (inactive); that for `Cc1nn(Cc2ccc(F)cc2)c(C)c1NC(=O)c1cccnc1Cl` was 1.1 (inactive).
The value for `CCOCCn1c(C(C)C)nc2ccccc21` was 0.9 (inactive); that for `COc1ccccc1N1CCN(c2ccc([N+](=O)[O-])nc2)CC1` was 1 (inactive); that for `C/C(CC(=O)Nc1cccc(C(F)(F)F)c1)=N\NC(=O)C(=O)NCC(C)C` was 1.3 (inactive).
`CCCOc1ccc(Cn2ccnc2)cc1[N+](=O)[O-]`: the activation factor is 0.2 (inactive).
On to `Cc1cccc(CSc2nnc(C)c(=O)n2N)c1`, for which the activation factor is 1.1 (inactive).
On to `CCCN(CCC)CCCNC(=O)CNC(=O)c1nn(-c2ccc(OC)cc2)c(=O)c2ccccc12`, for which the activation factor is 1.1 (inactive).
For `Cc1cc(/C=C2/C(=N)N3C(=NC2=O)SN=C3S(C)(=O)=O)c(C)n1-c1ccccc1`, the activation factor is 1.1 (inactive).
As for `NC(=O)C1CCN(C(=O)COc2cccc3cccnc23)CC1`, the activation factor is 1 (inactive).
The value for `CCOC(=O)c1nn(-c2ccccc2F)c2nc(Nc3ccccc3)cc(=O)n12` was 1 (inactive).
Turning to `CN(C)S(=O)(=O)c1cc(NC(=O)CN2C(=O)NC3(CCCc4ccccc43)C2=O)ccc1Cl` (configuration not stated), the activation factor is 1 (inactive).
Regarding `CCOC(=O)N1CCN(C(c2cccnc2)c2ccc3cccnc3c2O)CC1` (configuration not stated), the activation factor is 1.3 (inactive).
The value for `O=C(O)c1n[nH]nc1-c1ccccc1` was 0.9 (inactive).
Consider `COc1ccc(-c2nc(N)sc2C2(O)C(=O)Nc3c(Br)cc(F)cc32)cc1OC` (configuration not stated), for which the activation factor was 1 (inactive).
For `COc1ccc(CCNc2cc(C)nc3c(-c4ccc(Cl)cc4)c(C)nn23)cc1OC` the value was 0.9 (inactive).
In the case of `Clc1ccc(-c2nc3ccccn3c2CN2CCSCC2)cc1`, the activation factor is 1 (inactive).
For `COc1ccc(C(CC(=O)c2ccccc2)S(=O)(=O)c2ccccc2)cc1` (configuration not stated) the value was 1 (inactive).
Take `CCCCCCCCc1c(O)nc(-n2[nH]c(C)c(CCO)c2=O)[nH]c1=O`: the activation factor was 1.2 (inactive).
For `Cc1[nH]nc(SCC(=O)NCC(C)C)c1[N+](=O)[O-]` the value was 1.2 (inactive); for `CC(C)OC(=O)CN1CCN(c2ccc(Cl)cc2)CC1`, 1.1 (inactive); for `CC1Cc2nc(SCC(=O)Nc3ccccc3F)n(C)c(=O)c2S1` (configuration not stated), 1.1 (inactive).
For `N#C/C(=C/c1cccc([N+](=O)[O-])c1)c1nnc2n1CCCCC2` the value was 0.5 (inactive); for `O=C(NCCC1=CCCCC1)C1CCN(Cc2cnn(-c3ccccc3)c2-n2cccc2)CC1`, 2.5 (active).
For the compound `COc1ccc(C(=O)Nc2ccc(NC(=O)C(C)C)nc2)cc1`, the activation factor is 0.9 (inactive).
As for `O=C(C1CCN(S(=O)(=O)c2ccc(Br)s2)CC1)N1CCN(C2CCCCC2)CC1`, the activation factor is 1.2 (inactive).
In the case of `COc1cccc(-c2ccc(C#N)c(SCC(=O)NCCc3ccc(Cl)cc3)n2)c1`, the activation factor was 0.8 (inactive).
Turning to `O=C(CNC(=O)c1cc(=O)[nH]c2ccccc12)Nc1ccc(F)c(F)c1`, the activation factor was 0.9 (inactive).
Regarding `Fc1ccccc1Cc1ccc(Cl)nn1`, the activation factor was 0.9 (inactive).
As for `O=C(Nc1cc(S(=O)(=O)N2CCOCC2)ccc1Cl)c1cc(=O)c2ccccc2o1`, the activation factor was 1.3 (inactive).
For the compound `COC(=O)C1=NN(c2ccccc2)C2C(=O)N(c3ccccc3OC)C(=O)C12` (configuration not stated), the activation factor was 0.9 (inactive).
For `COCc1c(N)c(C)nc(Cl)c1C#N`, the activation factor was 1.1 (inactive).
`COc1ccc(/C=N/n2c(C)cc(C)cc2=O)cc1`: the activation factor is 1.2 (inactive).
`Cc1ccc(Oc2cc(NC(=O)CCCn3nc(C)c([N+](=O)[O-])c3C)cc([N+](=O)[O-])c2)cc1`: the activation factor was 0.9 (inactive).
As for `Cc1cccc(-n2cnc(C(=O)NNC(=S)Nc3ccccc3)c2)n1`, the activation factor is 1.6 (inactive).
As to `O=C(CCCn1c(=O)c2sccc2n(CC(=O)NCC2CCCO2)c1=O)NCc1ccco1` (configuration not stated), the activation factor is 1 (inactive).
`Cc1ccc2[nH]c(=O)c(CN3CCCCC3)c(-c3ccccc3)c2c1`: the activation factor is 1.1 (inactive).
`COc1ccc(NC(=O)CN2CCN(S(=O)(=O)c3ccc(F)cc3)CC2)cc1Cl`: the activation factor is 0.9 (inactive).
For the compound `COc1ccc(C2N=C(N)N=C(N)N2c2ccccc2)cc1OC` (configuration not stated), the activation factor is 3 (active).
The value for `O=C(Nc1nnc(C2CC2)s1)C1=NN(C2CCS(=O)(=O)C2)C(=O)CC1` (configuration not stated) was 1 (inactive).
